Paper PMC6212790, “How bacterial xenogeneic silencer rok distinguishes foreign from self DNA in its resident genome”
Whole data set: some 33,000 sequences, median “e-score” near -0.038, cut for the highest 2% near 0.33. This excerpt belongs to a sample that is enriched for the highest values.

target: T1, GST-Rok-C97-191 (Bacillus subtilis subsp. subtilis str. …, UniProt O34857 97-191); assay: protein binding microarray; Rok is a gene silencer of Bacillus subtilis; high values mean tight binding; conditions: protein: recombinant; tags: GST (pTH5325, pDEST15-Magic modified); dsDNA, one strand shown
T1 sequence: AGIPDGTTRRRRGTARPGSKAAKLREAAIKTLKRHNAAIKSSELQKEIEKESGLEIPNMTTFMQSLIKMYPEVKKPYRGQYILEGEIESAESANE
Method in brief: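 Each has a 25-mer constant primer and a 35-mer variable part from a de Bruijn sequence of order 10, covering every non-palindromic 8-mer at least 32 times (palindromic 16). Preference for each 8-mer is given as a rank-based, unitless enrichment score (E-score). Its range runs from 0.5 (most favored) to −0.5 (most disfavored).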

Row | Sequence | binding signal
1 | AACATCGA | 0.134 E-score
2 | AATTTATA | 0.373 E-score
3 | CCGACAAC | -0.076 E-score
4 | GCTATACA | 0.176 E-score
5 | CGTGTAGC | -0.0895 E-score
6 | AAACTCCG | 0.115 E-score
7 | ACAAACTA | 0.382 E-score
8 | TATAGTCA | 0.119 E-score
9 | CAAGCTAG | 0.137 E-score
10 | GCAGCAAC | -0.161 E-score
11 | AAGTGGCC | -0.135 E-score
12 | AACCTATA | 0.183 E-score
13 | CCCACTAC | 0.0131 E-score
14 | TAGTTTCA | 0.361 E-score
15 | CTAGCTAA | 0.127 E-score
16 | ATCTTCAT | 0.204 E-score
17 | ATATTAAA | 0.385 E-score
18 | ACATACGC | -0.0272 E-score
19 | CAAATGTA | 0.269 E-score
20 | CTTTATAC | 0.227 E-score
21 | CTGACATC | -0.162 E-score
22 | AACTATAG | 0.327 E-score
23 | GATGTAAA | 0.164 E-score
24 | AACCATAA | 0.0116 E-score
25 | GTTCCTGA | -0.0326 E-score

Row | Sequence | binding signal
26 | CGTTTATC | 0.231 E-score
27 | CACTGCTA | 0.0112 E-score
28 | CAATTCTA | 0.287 E-score
29 | AGTAGTGC | 0.12 E-score
30 | AGGAAGGA | -0.123 E-score
31 | AGCTACCT | 0.209 E-score
32 | ATCTGTAA | 0.106 E-score
33 | AATCTAAG | 0.234 E-score
34 | CTTTTATC | 0.0697 E-score
35 | GCTGCTAC | 0.0824 E-score
36 | ATCTATAG | 0.295 E-score
37 | AGTATCTC | 0.185 E-score
38 | ACGTTTCC | -0.131 E-score
39 | AATGGCGG | -0.112 E-score
40 | GCATCCAA | -0.0621 E-score
41 | AAGGTTGA | 0.063 E-score
42 | AAATTCTC | 0.0486 E-score
43 | ATAGAAAT | 0.381 E-score
44 | GATATACC | 0.153 E-score
45 | CAGACTAA | -0.0795 E-score
46 | ATGTACTA | 0.376 E-score
47 | ATATAGCA | 0.3 E-score
48 | GCTAGTTA | 0.284 E-score
49 | ATAGCTAC | 0.31 E-score
50 | ACGTTGAT | 0.0039 E-score

Row | Sequence | binding signal
51 | CATTGGTA | 0.279 E-score
52 | CCGTAGCA | 0.075 E-score
53 | CGTTATCC | -0.0591 E-score
54 | CGGTCCAG | -0.196 E-score
55 | ACCGCTCG | -0.0635 E-score
56 | TAAAACGA | 0.027 E-score
57 | GATAGAGC | -0.0336 E-score
58 | GATATTAA | 0.379 E-score
59 | GAGAACTA | 0.242 E-score
60 | GGGAAGGA | -0.18 E-score
61 | ATGTAAAA | 0.351 E-score
62 | TACAATAA | 0.108 E-score
63 | CTACCTTA | 0.264 E-score
64 | GAGGGAAC | -0.0649 E-score
65 | AAACCACC | -0.1 E-score
66 | TACGTATA | 0.349 E-score
67 | CTTATATA | 0.321 E-score
68 | TAGAAATA | 0.416 E-score
69 | GGATTCTA | 0.293 E-score
70 | ACACTAGT | 0.257 E-score
71 | AAGGTAGG | -0.00436 E-score
72 | CCTATCGA | 0.117 E-score
73 | AGGCACAT | -0.0618 E-score
74 | CTAAGTAG | 0.275 E-score
75 | GAATATAC | 0.293 E-score

Row | Sequence | binding signal
76 | GATATCTA | 0.349 E-score
77 | GGATATAC | 0.288 E-score
78 | GTGCAAAA | 0.0465 E-score
79 | CACAGGTA | -0.0357 E-score
80 | AAGTGCGG | 0.009 E-score
81 | ATTGCTGG | 0.137 E-score
82 | GCTACGGA | -0.0221 E-score
83 | AGCGGTAT | 0.237 E-score
84 | CTATCTAA | 0.282 E-score
85 | GATAGCAA | 0.137 E-score
86 | CTCGCAAA | 0.0435 E-score
87 | ACTATACG | 0.0223 E-score
88 | GAAAACCA | -0.143 E-score
89 | ACCTCTTA | 0.191 E-score
90 | ACTACTTA | 0.415 E-score
91 | GGTAGAAC | 0.4 E-score
92 | AGCATAAG | -0.133 E-score
93 | ATAATAAG | 0.331 E-score
94 | CATATAGC | 0.127 E-score
95 | AGAAGCGA | -0.104 E-score
96 | CTATATAA | 0.359 E-score
97 | CTCTATAC | 0.143 E-score
98 | GTATATTA | 0.371 E-score
99 | ATATATAT | 0.443 E-score
100 | AACCAATT | 0.204 E-score

Row | Sequence | binding signal
101 | AATGTACA | 0.34 E-score
102 | ACTTTCTA | 0.386 E-score
103 | GATTGCTA | 0.18 E-score
104 | TAATTTAA | 0.396 E-score
105 | ATGACGGG | -0.176 E-score
106 | TGTTAAAA | -0.0158 E-score
107 | GATAGATC | 0.268 E-score
108 | CATTTTTA | 0.184 E-score
109 | ACGTGAGC | -0.0668 E-score
110 | ACCTTGGC | -0.158 E-score
111 | CTTTCTAC | 0.447 E-score
112 | AGGCCAAT | -0.176 E-score
113 | CCCGGTAG | -0.134 E-score
114 | ATACTAAC | 0.103 E-score
115 | ACTCCAAA | -0.0283 E-score
116 | ACATAGAG | -0.0925 E-score
117 | GACTACCA | 0.141 E-score
118 | AGTAATAG | 0.355 E-score
119 | GGAGTAGA | 0.102 E-score
120 | AACTAGAG | 0.0733 E-score
121 | AAGCACAA | 0.035 E-score
122 | CCAGAAAG | -0.066 E-score
123 | GCCATTGA | -0.0503 E-score
124 | TCTGTCAA | -0.116 E-score
125 | ACTACCAT | 0.353 E-score

Row | Sequence | binding signal
126 | AGTTGAGA | 0.111 E-score
127 | ACTACTGA | 0.269 E-score
128 | AGGTTCAC | -0.111 E-score
129 | ACATACTA | 0.305 E-score
130 | AAGAAAGA | 0.0949 E-score
131 | AAGTTAAG | -0.104 E-score
132 | CACTACCA | 0.0866 E-score
133 | GAAAAACA | 0.0708 E-score
134 | GTTTAGTA | 0.31 E-score
135 | CGTAGTTC | 0.213 E-score
136 | GTACCACA | 0.0685 E-score
137 | AAATTACT | 0.358 E-score
138 | AATTTTAG | 0.259 E-score
139 | TAACTAAA | 0.23 E-score
140 | TAGTAATA | 0.403 E-score
141 | AGTAGTAA | 0.404 E-score
142 | ACTCTACC | -0.0607 E-score
143 | AATTACTG | 0.253 E-score
144 | TACTGAGA | 0.0745 E-score
145 | CAACGAAA | 0.00998 E-score
146 | CAGGTCTC | -0.144 E-score
147 | ACTACGAA | 0.163 E-score
148 | ACAGATAT | 0.185 E-score
149 | CAAGACTA | 0.186 E-score
150 | CAACGGCA | -0.159 E-score

Row | Sequence | binding signal
151 | GAATTCTA | 0.363 E-score
152 | GCCGGACA | 0.0879 E-score
153 | TATATTGA | 0.288 E-score
154 | AGATTCTC | 0.00255 E-score
155 | ATGACGTA | -0.0485 E-score
156 | GTTACAGA | 0.21 E-score
157 | CTATAGAA | 0.283 E-score
158 | AGCTACCC | 0.025 E-score
159 | CTGCAACA | 0.0545 E-score
160 | CATGAATG | -0.00652 E-score
161 | ATTATGTA | 0.354 E-score
162 | CATTGTAC | 0.109 E-score
163 | CGGAAAGA | -0.135 E-score
164 | CAAATATA | 0.346 E-score
165 | GTACCAGA | 0.0231 E-score
166 | GTGCTATA | 0.202 E-score
167 | ATATATTG | 0.419 E-score
168 | TAATTCTA | 0.331 E-score
169 | CAGGGCCA | -0.145 E-score
170 | AGATTGTG | 0.09 E-score
171 | GAAACTTC | 0.204 E-score
172 | GTAAACAA | -0.0801 E-score
